Experimental data: PubChem BioAssay (NCI)
The panel holds about 79,000 compounds, 15% with a hit somewhere; the sample as a whole holds those more often. Unmarked numbers belong to inactive results. Calls of active or inactive are those of the source. No stated cut-off is given here; in the data, active means growth inhibition above about 70%; inactive means the rest.

Experiment: NCI Yeast Anticancer Drug Screen. Data for the rad50EPP+ strain (AID 151);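 further: 0% = growth of vehicle-treated control cultures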
Conditions: S. cerevisiae rad50 mutant strain, active compounds read high
Procedure: Growth inhibition of yeast strains with defined genetic alterations is measured as a screen for potential anti-cancer activity. Selected strains with alterations in DNA damage repair or cell cycle control were exposed to compounds and growth inhibition was measured relative to vehicle treated controls. The strain used in this assay is rad50EPP+

| Compound | growth inhibition (at 1.2 µM) | growth inhibition (at 3.7 µM) | growth inhibition (at 11.0 µM) | growth inhibition (at 33.0 µM) | growth inhibition (at 100.0 µM) |
| --- | --- | --- | --- | --- | --- |
| CCc1ncnc2cc(OCC3CO3)c(OC)cc12 (stereo not given) | 8% | 31% | 31% | 47% | 74% (active) |
| CCc1ccc(NS(=O)(=O)c2ccccc2)c([N+](=O)[O-])c1 | 10% | 18% | 36% | 53% | 75% (active) |
| O=Cc1cccc2ccc3ccccc3c12 | 5% | 15% | 36% | 77% (active) | 95% (active) |
| NCCNc1ccc(NCCN)c2c1C(=O)c1c(O)ccc(O)c1C2=O | 30% | 62% | 82% (active) | 87% (active) | 66% |
| CNC(=O)OCc1c(COC(=O)NC)c(-c2ccc(-c3ccccc3)cc2)n(C)c1C | -33% | -31% | -28% | -14% | -1% |
| O=C1C2C(C(=O)N1c1ccc(OCc3ccccc3)cc1)C1c3ccccc3C2C2CCCCN21 (stereo not given) | -1% | 4% | 0% | 1% | 6% |
| O=C1NC(=O)C2C3C=CC(C3)C12 (stereo not given) | 2% | 21% | 67% | 91% (active) | 97% (active) |
| O=C(O)C1OC1(c1cccc(Cl)c1)c1ccccc1Cl (stereo not given) | 0% | 9% | 12% | 25% | 36% |
